Source: PubChem BioAssay (several laboratories)
CendR NRP1 mod: modulators of CendR peptide binding to NRP-1, primary screen, biochemical, fluorescence polarization, uHTS. FAM-RPARPAR peptide binding to NRP-1. 0.85% of 360,000 active. Neuropilin-1 (Homo sapiens), O14786. inhibition, % at 25 µM. AID 602438, 2012;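 active = inhibition or corrected inhibition above about 18%, plus a signal ratio from 0.5 to 1.5, limit read from the data, passing the limit was not always enough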
ADAM17 inh: ADAM17 inhibitors, primary screen, biochemical, QFRET; 0.83% of 370,000 active; recombinant ADAM17, EDANS/DABCYL FRET peptide cleavage; inhibition, % at 6.95 µM;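 active = inhibition above the mean of compounds lying between control limits plus 3 SD, set per campaign, cut at about 8.5% in these data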;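 also: 0% = DMSO-only wells as the low control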
sPLA2-III inh: human group III sPLA2 inhibitors, primary screen, biochemical, QFRET, BODIPY PC-A2 liposome substrate; inhibition, % at 12.2 µM; Group 3 secretory phospholipase A2 (Homo sapiens), Q9NZ20; AID 743126, 2013; QFRET BODIPY PC-A2 liposome hydrolysis, fluorescence; 0.56% of 370,000 active;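 active = inhibition above mean plus 3 SD of compounds lying within the high and low control bounds, cut at about 19% in these data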;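 also: 0% = median of test compound wells and 100% = no enzyme DMSO wells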
ADAM10 inh: human ADAM10 inhibitors, primary screen, biochemical, QFRET, HTS; 0.62% of 370,000 active; AID 720582, 2013; recombinant ADAM10, EDANS/DABCYL FRET peptide cleavage, 3 h; inhibition, % at 7 µM;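 active = inhibition above a per-campaign cutoff equal to the mean of compounds falling between control-based bounds plus 3 SD, cut at about 20% in these data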;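 also: 0% = DMSO wells while the 100% control is not disclosed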
proKLK7 act: proKLK7 zymogen activators, primary screen, biochemical, fluorescence intensity | purified proKLK7, EDANS-DABCYL substrate fluorescence; 100% is mature enzyme control, 0% vehicle | AID 652039, 2013 | Kallikrein-7 (Homo sapiens), P49862 | activation, % at 7 µM | 0.9% of 370,000 active;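 active = activation above the mean of all tested compounds plus 3 SD, computed per campaign excluding outliers beyond control limits, cut at about 13% in these data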
ADAM10 confirm: human ADAM10 inhibitors, confirmation, biochemical, QFRET, triplicate; shares compounds with ADAM10 inh; ADAM10 QFRET peptide cleavage, EDANS fluorescence; inhibition, % at 6.95 µM; 1% of 2,100 active; AID 743208, 2013;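 active = inhibition above about 20% chosen separately for each screening run, limit read from the data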;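 also: 0% = DMSO wells and 100% = marimastat wells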
ADAM17 counter: ADAM17 inhibitors, counter-screen for ADAM10 exosite inhibitor project, biochemical, QFRET, high throughput. shares compounds with ADAM10 inh. 0.5% of 2,100 active. inhibition, % at 6.95 µM. ADAM17 QFRET peptide cleavage, EDANS fluorescence;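 active = mean triplicate inhibition above the solvent-only control wells' mean plus 3 SD, cut at about 12% in these data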;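 also: 0% = DMSO wells and 100% = marimastat wells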
ADAM10 counter: ADAM10 inhibitors, counter-screen for ADAM17 exosite inhibitor project, biochemical, FRET, human ADAM10 | shares compounds with ADAM17 inh | recombinant ADAM10, EDANS/DABCYL FRET peptide cleavage, 3 h | inhibition, % at 6.95 µM | 47% of 2,900 active;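 active = mean inhibition over the triplicate runs exceeds the activity threshold set in the earlier primary screen, cut at about 20% in these data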;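 also: 0% = DMSO wells and 100% = marimastat wells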
ADAM17 confirm: ADAM17 inhibitors, hit retest, confirmation, biochemical, QFRET peptide cleavage | shares compounds with ADAM17 inh | AID 743257, 2014 | recombinant ADAM17, EDANS/DABCYL QFRET peptide cleavage | 65% of 2,900 active | inhibition, % at 6.95 µM;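 active = mean inhibition across replicates above the hit cutoff set in the primary screen, cut at about 8.5% in these data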;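 also: 0% = DMSO wells and 100% = marimastat wells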
The depositor's hits bear a star; x = no result shown. The list is not random: actives were taken first. Their share in the collection is about 3.4%.

SMILES | CendR NRP1 mod | ADAM17 inh | sPLA2-III inh | ADAM10 inh | proKLK7 act | ADAM10 confirm | ADAM17 counter | ADAM10 counter | ADAM17 confirm
COC(=O)CN1C(=S)N(Cc2ccccc2)C(=O)C1CC(=O)Nc1ccc(Br)cc1 (stereo not given) | 0 | 12* | -27 | 23* | 0 | 4 | 1 | 27* | 13*
O=C1C(NC(=O)C(F)(F)Br)CCCCN1Cc1cccc(C(F)(F)F)c1 (stereo not given) | x | -3 | 2 | -7 | 1 | x | x | x | x
Cc1ccc2c(c1)COc1c3ccc(C(=O)NC(C)C)cc3nn1-2 | 6 | -80 | -2 | -301 | 7 | x | x | x | x
O=C(Nc1cccc2ccccc12)c1ccc(OC(=S)N2CCOCC2)cc1 | 10 | 9.7* | -42 | 21* | 0 | 5 | 3 | 16 | 11*
CCOc1ccc(-c2ccc3nnc(SCC(=O)NCC4CCCO4)n3n2)cc1 (stereo not given) | 12 | -20 | 2 | -65 | 3 | x | x | x | x
CCC(=O)N1CCC2(CC1)Oc1ccc(F)cc1C(=O)C21CC(c2ccc(Cl)cc2)=NO1 (stereo not given) | -8 | 2 | -9 | 9 | 1 | x | x | x | x
CC1CCN(c2ccc(C(=O)Nc3ccc4c(c3)OCO4)cc2[N+](=O)[O-])CC1 | -4 | 8.7* | -4 | 20* | 0 | 6 | 2 | 30* | 16*
CC(C)(C)OC(=O)NCCCCCNC(=O)c1[nH]cnc1C(=O)N[C@@H](Cc1ccccc1)C(=O)OCc1ccccc1 | 1 | 11* | -12 | 23* | 1 | 8 | 2 | 41* | 21*
CC(C)(C)NC(=O)C(c1c[nH]c2ccccc12)N(C(=O)Cn1nnc(-c2ccc(F)cc2)n1)c1cccc(O)c1 (stereo not given) | -7 | 14* | -56 | 28* | 0 | 8 | 3 | 32* | 19*
CCN(C(=O)[C@@H]1CC(=O)O[C@@H]1c1ccccc1)c1ccccc1 | x | -1 | 3 | -3 | 0 | x | x | x | x
O=c1c(O)c(-c2ccc(O)cc2)oc2cc(O)cc(O)c12 | -8 | 8.9* | 2 | 21* | -9 | -2 | 0 | -5 | 3
CCN(CC)c1ccc(NC(=O)/C=C\c2ccccc2Cl)cc1 | -4 | 14* | 2 | 27* | -1 | 6 | 3 | 38* | 19*
CC[C@]12c3[nH]c4ccc(OC)cc4c3CCN1C(=O)C(CC(=O)NCCCOC)C[C@@H]2C(=O)N1CCN(C(=O)c2ccco2)CC1 (stereo not given in full) | 14 | -2 | 11 | -9 | 1 | x | x | x | x
C=CCN(C(=O)[C@@H](C)[C@@H](O)c1ccc(C(C)=O)cc1)c1ccccc1 | x | -4 | 5 | -3 | 0 | x | x | x | x
COc1ccc(N(C)S(=O)(=O)c2cccc(C(=O)OC(C(=O)Nc3cc(C)cc(C)c3)c3ccccc3)c2)cc1 (stereo not given) | -9 | 8.6* | -12 | 16 | 0 | x | x | 19 | 13*
Cc1ccc(N(CC(=O)NCCc2ccc(F)cc2)S(=O)(=O)c2ccc(Cl)c([N+](=O)[O-])c2)c(C)c1 | 1 | 12* | -10 | 26* | 1 | 11 | 2 | 29* | 15*
O=C(CCCCCN1C(=O)C2C3C=CC(C3)C2C1=O)N1CCN(c2ncccn2)CC1 (stereo not given) | x | -2 | 7 | -24 | 0 | x | x | x | x
O=C(NNC(=S)Nc1ccc(Cl)cc1Cl)c1cccnc1 | 9 | -2 | 6 | 2 | 0 | x | x | x | x
